“And” between values parts separate entries of the source, which are not always exact repeats. Identical values can stand only once. Records with an inconclusive call do not appear. The source made the active and inactive calls. Calls come from the whole dose curve; as a rule, active = well fitted inhibition curve with a large enough effect; inconclusive = small, poorly fitted or top-dose-only effect; inactive = flat fitted curve, though single readings scatter.
What was measured:
[1] = system: CRL-7250; experiment: Cytotoxic Profiling of Annotated Libraries Using Quantitative High-Throughput Screening (AID 1296008); conditions: Five cell lines viability, CellTiter-Glo ATP luminescence, 48-72 h; max response: active compounds read low
Summary of the method: (§1)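 Cells exposed to compounds for 48 or 72 hr at 37 degrees Celsius. Viability read as ATP-coupled luminescence with CellTiter-Glo after 10 min at room temperature.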

[2] = system: HEK293; experiment: as above; conditions: Five cell lines viability, CellTiter-Glo ATP luminescence, 48-72 h; max response: active compounds read low
Summary of the method: as §1

[3] = system: HaCat; experiment: as above; conditions: Five cell lines viability, CellTiter-Glo ATP luminescence, 48-72 h; max response: active compounds read low
Summary of the method: as §1

[4] = system: KB-3-1; experiment: as above; conditions: Five cell lines viability, CellTiter-Glo ATP luminescence, 48-72 h; max response: active compounds read low
Summary of the method: as §1

[5] = system: NIH3T3; experiment: as above; conditions: Five cell lines viability, CellTiter-Glo ATP luminescence, 48-72 h; max response: active compounds read low
Summary of the method: as §1

[6] = system: MCC-26; experiment: qHTS assay to identify novel small-molecules to repurpose for Merkel cell carcinoma treatment (AID 1296009); conditions: MCC and control cell lines, CellTiter-Glo viability, 72 h; series mostly up to 46 µM
Summary of the method: (§2)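 Dose-response viability screen; 72 hr exposure at 37 degree celsius; CellTiter-Glo added, 10 min room temperature, luminescence read; RLUs scaled between no-cell and DMSO wells.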

[7] = system: MCC-13; experiment: as above; conditions: MCC and control cell lines, CellTiter-Glo viability, 72 h; series mostly up to 46 µM
Summary of the method: as §2

[8] = system: HACAT; experiment: as above; conditions: MCC and control cell lines, CellTiter-Glo viability, 72 h; at 44.8 µM (top of the series) unless noted
Summary of the method: as §2

[9] = system: HEK293T; experiment: as above; conditions: MCC and control cell lines, CellTiter-Glo viability, 72 h; at 44.8 µM (top of the series) unless noted
Summary of the method: as §2
% is set by controls: 0 for no effect and ±100 for the full control effect; potency is the fitted concentration of half-maximal effect.
Note: nearly all actives have a fitted effect of over 60% in size.

O=c1[nH]nc(OCCCc2ccc(Cl)cc2)c(NCc2cccnc2)c1Br
active: Potency [1] 6.51 µM | Potency [2] 3.32 µM and 7.31 µM | Potency [3] 20.9 µM
inactive: max response [4] 3.09% | max response [5] 1.68% and -21.7% | Potency [6]

C=CC(=O)Nc1cccc(Sc2nc(Nc3ccc(N4CCN(C)CC4)cc3)ncc2Cl)c1
active: Potency [1] 33.2 µM | Potency [3] 5.8 µM

CCC(=O)N1CCN(c2ccc(-n3c(=O)ccc4cnc5ccc(-c6cnc7ccccc7c6)cc5c43)cc2C(F)(F)F)CC1
active: Potency [1] 0.0841 µM | Potency [2] 14.8 nM and 53.1 nM | Potency [3] 1.05 µM and 668 nM | Potency [5] 33.2 nM and 237 nM

CCNC(=O)c1noc(-c2cc(C(C)C)c(O)cc2O)c1-c1ccc(CN2CCOCC2)cc1
active: Potency [1] 0.0833 µM | Potency [2] 46.9 nM and 9.2 nM | Potency [3] 469 nM and 41.1 nM | Potency [5] 264 nM and 51.7 nM | Potency [7] 0.209 µM

COc1cc(N2CCN(C)CC2)ccc1Nc1nc(N)c(C(=O)c2c(Cl)cccc2Cl)s1
active: Potency [2] 23.5 µM
inactive: max response [1] -21% | outcome [3] | max response [4] -5.11% | outcome [8] | Potency [7] | Potency [6]

Cn1cc(-c2ccc3nnc(Sc4ccc5ncccc5c4)n3n2)cn1
inactive: max response [1] -0.0054% | outcome [2] | max response [3] 1.95% | max response [4] 3.63% | outcome [9] | Potency [7] | Potency [6]

O=C1NC(=O)C(=Cc2ccc(-c3ccc(F)cc3O)o2)S1
inactive: max response [1] -7.89% | max response [2] -12.7% | max response [3] -35.3% | max response [5] -4.39% | Potency [7] | Potency [6]

C[C@@H](N)c1ccc(C(=O)Nc2ccnc3[nH]ccc23)cc1
active: Potency [2] 23.1 µM | Potency [3] 18.4 µM | Potency [5] 23.5 µM and 16.4 µM
inactive: max response [1] -24.2% | Potency [6]

Nc1nc(Cl)nc2c1ncn2[C@@H]1O[C@H](CO)[C@@H](O)[C@H]1F
active: Potency [1] 1.66 µM | Potency [2] 0.469 µM | Potency [3] 0.0743 µM | Potency [5] 166 nM | Potency [6] 0.59 µM

CCCCn1c(=O)n(Cc2ccccc2F)c(=O)c2[nH]c(Cc3ccc(NC(C)=O)cc3)nc21
inactive: max response [1] -20% and 4.17% | max response [3] -7.85% | outcome [3] | max response [4] -6.11% | outcome [4] | max response [5] -1.2% and 4.04% | outcome [8] | Potency [7] | Potency [6]

Cc1ccc(C(=O)N(CCCN)[C@@H](c2oc3cc(Cl)ccc3c(=O)c2Cc2ccccc2)C(C)C)cc1
inactive: max response [1] -26.7%
active: Potency [2] 0.0662 µM | Potency [4] 0.8 nM | Potency [7] 0.0083 µM

CCCCCCCCCCCCCC(=O)N[C@H](CO)[C@H](O)c1ccc([N+](=O)[O-])cc1
inactive: max response [4] 5.57% | Potency [7] | Potency [6]
active: Potency [1] 9.35 µM | Potency [2] 5.26 µM

Cc1cc(OCCCS(C)(=O)=O)cc(C)c1-c1cccc(COc2ccc3c(c2)OC[C@H]3CC(=O)O)c1
active: Potency [2] 20.9 µM
inactive: max response [1] -33.3% | max response [3] -16.3% | max response [5] -18.7% | Potency [7] | Potency [6]

CCNC(=O)Nc1ccc(Oc2ncnc(N)c2C=NOC)cc1Cl
inactive: outcome [1] | max response [2] -3.24% | outcome [3] | max response [5] 4.69% | outcome [8] | Potency [7] | Potency [6]

COc1c(C)cnc(Cn2cnc3c(Cl)nc(N)nc32)c1C
active: Potency [1] 0.935 µM | Potency [2] 0.132 µM | Potency [3] 0.296 µM | Potency [5] 526 nM

Cc1ccc(C(=O)N(CCCN)[C@@H](c2nc3cc(Cl)ccc3c(=O)n2Cc2ccccc2)C(C)C)cc1
inactive: max response [1] -35.4% | max response [2] -91.6% | max response [5] -42.8%
active: Potency [4] 0.8 nM | Potency [7] 0.0296 µM

CCC(C)SSc1ncc[nH]1 (configuration not stated)
active: Potency [2] 13.2 µM
inactive: max response [1] -3.49% | outcome [3] | max response [5] -14.8% | outcome [8] | Potency [6]

Cc1cccc2c1CC[C@H](CN1CCC(c3c(Cl)cccc3Cl)CC1)C[C@@H]2O
inactive: max response [1] -6.89% and 0.148% | max response [3] 1.39% | max response [4] -8.1% | max response [5] -20.2% | Potency [6]
active: Potency [2] 14.6 µM

Cc1cnc(CNC(=O)c2c(=O)c3ccc(N4CCCN(C)CC4)nc3n3c2sc2ccccc23)cn1
active: Potency [2] 0.0512 µM
inactive: max response [1] -36.5% and -21.3% | max response [3] -24.1% | Potency [7] | Potency [6]

Cn1cnc(-c2cc3nccc(Oc4ccc(NC(=S)NC(=O)Cc5ccccc5)cc4F)c3s2)c1
inactive: Potency [7]
active: Potency [1] 26.4 µM | Potency [2] 23.5 µM | Potency [5] 11.8 µM and 13 µM

Fc1ccc(CNc2ncnc3ccc(F)cc23)cc1
inactive: max response [3] -29% | max response [5] -22.4% | Potency [7] | Potency [6]
active: Potency [1] 4.69 µM and 4.61 µM | Potency [2] 6.51 µM

CN(C(Cc1ccc(OS(=O)(=O)c2cccc3cnccc23)cc1)C(=O)N1CCN(c2ccccc2)CC1)S(=O)(=O)c1cccc2cnccc12 (configuration not stated)
inactive: max response [1] 0.636% | max response [4] -3.12% | max response [5] -12.5% | Potency [7] | Potency [6]
active: Potency [2] 5.26 µM

O=C(CCCN1CCN(c2ccc(F)cc2)CC1)NC1c2ccccc2CSc2ccccc21 (configuration not stated)
inactive: max response [3] -5.32% | max response [5] -3.67% | Potency [6]
active: Potency [1] 8.33 µM | Potency [2] 3.72 µM

O=C1CCCC(=O)C1C(=O)c1ccc(C(F)(F)F)cc1[N+](=O)[O-]
inactive: max response [1] -12.8% | max response [2] 0.204% | max response [4] 8.25% | max response [5] -10% | Potency [7] | Potency [6]

CC[C@H](CC#N)OC(=O)N[C@@H](C)c1cccc(NC(=O)Nc2ccc(-c3cnco3)c(OC)c2)c1
active: Potency [1] 1.66 µM and 1.03 µM | Potency [2] 0.418 µM | Potency [4] 1.32 µM and 1.64 µM | Potency [5] 1.18 µM and 1.3 µM | Potency [7] 4.18 µM

COc1ccc(-c2cc3nccn3c(Nc3ncccc3C(N)=O)n2)cc1OC
active: Potency [1] 2.09 µM | Potency [2] 1.48 µM and 5.8 µM
inactive: max response [3] -23.8% | max response [4] -9.74% | Potency [7] | Potency [6]

CN1CC(=O)NC1=NC(=O)Nc1cccc(Cl)c1
inactive: max response [1] -9.31% | max response [2] -3.54% | max response [4] 5.76% | max response [5] -5.12% | Potency [7] | Potency [6]

CN(C)CCN(C)C(=O)c1ccc(NC(=O)Nc2ccc(-c3nc(N4CCOCC4)c4ccn(CC(F)(F)F)c4n3)cc2)cc1
active: Potency [1] 0.0662 µM | Potency [4] 1.5 nM | Potency [5] 59 nM
inactive: max response [2] -108% | Potency [7]

Cc1cccc(Nc2nc(N[C@@H]3CCCC[C@H]3N)ncc2C(N)=O)c1
active: Potency [2] 14.8 µM
inactive: outcome [1] | max response [3] -5.8% | Potency [7]

COc1cc2nccc(Oc3ccc(NC(=O)Nc4cc(C)on4)c(Cl)c3)c2cc1OC
active: Potency [1] 14.8 µM | Potency [2] 13.2 µM | Potency [4] 18700 nM | Potency [5] 9.35 µM and 3.66 µM

COc1ccc(-c2nc3ccc(C4=NNC(=O)CC4C)cc3[nH]2)cc1 (configuration not stated)
active: Potency [2] 18.8 µM and 23.1 µM
inactive: outcome [1] | max response [4] -4.82% | Potency [6]

Cc1cc(-c2ncc(CC(=O)Nc3ccc(-c4cnccn4)cn3)cc2C)ccn1
active: Potency [1] 10.5 µM and 6.51 µM | Potency [2] 9.35 µM and 8.2 µM
inactive: max response [3] -23.2% and -10.9% | max response [5] -16.2% and -6.07% | Potency [7] | Potency [6]

O=C(NC[C@H](O)CO)c1ccncc1Nc1ccc(I)cc1F
active: Potency [1] 16.6 µM | Potency [5] 8330 nM
inactive: max response [2] -10.7% | outcome [4] | Potency [6]

COC(=O)Nc1ccc(-c2nc(N3CCOCC3)c3cnn(C4CCN(C(=O)OC)CC4)c3n2)cc1
active: Potency [1] 0.332 µM | Potency [2] 1.66 µM | Potency [4] 1480 nM | Potency [5] 4180 nM

CC(C)n1c(C=C[C@H](O)C[C@H](O)CC(=O)O)c(-c2ccc(F)cc2)c2ccccc21
active: Potency [1] 2.64 µM | Potency [2] 14.8 µM | Potency [4] 11800 nM | Potency [5] 16600 nM | Potency [6] 20.9 µM

COC1CCC(C(=O)c2ccc3nc4c(cc3c2)CCCO4)CC1 (configuration not stated)
inactive: outcome [1] | outcome [3] | max response [4] -15.4% | max response [5] -7.67% | outcome [8] | Potency [7] | Potency [6]

— PubChem BioAssay (NCATS)
